Assay results taken from the supplement of paper PMC9334596.
Several values for one entry are separate records, joined by “and”; a condition that tells them apart may be missing. Equal values may be shown once. In all, about 5,300 compounds were measured (“PER2::LUC luminescence relative to vehicle control”: median about 0.96, highest 2% from about 1.3 on). The sample as a whole holds a higher share of the highest values than the screen did.

Tested on: mPer2Luc MEF
Test: PER2::LUC luminescence relative to vehicle control (fold of vehicle); higher = higher PER2::LUC reporter signal
Conditions: 10 µM
Outline: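 The value is PER2::LUC luminescence expressed as fold of vehicle control. Mouse embryonic fibroblasts carrying the mPer2Luc reporter were seeded at ~3000 cells per well in 384-well plates and grown in DMEM with 10% FBS at 37 °C and 5% CO2. Compounds from commercial libraries were added at 10 μM 48 h after seeding, and luminescence was read with the ONE-Glo luciferase assay system 24 h and 30 h after treatment, followed by an alamarBlue viability assay.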

Row | SMILES | PER2::LUC luminescence (time after treatment 24 h) | PER2::LUC luminescence (time after treatment 30 h)
1 | O=C(O)c1cc(=O)c2ccccc2[nH]1 | 1.08 | 0.931
2 | COc1c(O)c2c(=O)cc(OC)c3c4c(OC)cc(=O)c5c(O)c(OC)c6c(c(c1CC(C)=C6C(C)=O)c23)c54 | 0.779 | 0.948
3 | CCOc1ccc(-n2c(C(C)N(Cc3cccnc3)C(=O)Cc3ccc(OC(F)(F)F)cc3)nc3ncccc3c2=O)cc1 (stereo not given) | 0.97 | 0.944
4 | Cc1c(OCC(F)(F)F)ccnc1C[S+]([O-])c1nc2ccccc2[nH]1 (stereo not given) | 1.17 | 1.67
5 | O=c1cc(-c2ccccc2)oc2cc(O)c(O)c(O)c12 | 1.13 | 1.1
6 | COc1ccc(-c2coc3cc(O)ccc3c2=O)cc1S(=O)(=O)O | 1 | 0.898
7 | OCc1cc2c(cn1)[nH]c1ccccc12 | 0.851 | 0.873
8 | COc1ccc2ccc(=O)oc2c1 | 1 | 1.01
9 | COc1cccc(OC)c1C(=O)N[C@@H]1C(=O)N2[C@@H]1SC(C)(C)[C@@H]2C(=O)O | 0.867 | 0.823
10 | O=C(/C=C/c1ccc(O)cc1)CC(=O)/C=C/c1ccc(O)cc1 | 1.1 | 1.07
11 | CC(C)=CCC[C@@H](C)[C@H]1CC[C@@]2(C)C3=C(CC[C@]12C)[C@@]1(C)CC[C@H](O)C(C)(C)[C@@H]1CC3 | 1.06 | 0.995
12 | O=C(CCc1ccccc1)N1CCC(O)(Cn2cnc3cc(Cl)ccc3c2=O)CC1 | 0.949 | 0.916
13 | CN1c2ccccc2C(=O)N2CCc3c([nH]c4ccccc34)C21 (stereo in doubt) | 0.589 | 0.628
14 | CC(C)c1noc(C2CCN(c3ncnc(Nc4ccc(S(C)(=O)=O)cc4F)c3[N+](=O)[O-])CC2)n1 | 0.972 | 0.789
15 | CC/C(=C(\c1ccccc1)c1ccc(OCCN(C)C)cc1)c1ccccc1 | 0.718 and 0.679 | 0.784 and 0.742
16 | COc1cc(O)c(C(=O)/C=C/c2ccc(OC)c(O)c2)c(OC)c1 | 1.08 | 1
17 | O=C(O)CC1CC(c2ccccc2)=NO1 (stereo not given) | 0.994 and 1.06 | 0.948 and 1.15
18 | O=c1c(O)c(-c2ccccc2)oc2cc(O)ccc12 | 1.13 | 1.18
19 | CC[N+](CC)(CC(=O)Nc1c(C)cccc1C)Cc1ccccc1 | 0.988 | 0.901
20 | COc1ccccc1-c1coc2cc(O)ccc2c1=O | 1.14 | 1.04
21 | O=c1c(-c2ccc(O)cc2)coc2cc(O[C@@H]3O[C@H](CO)[C@@H](O)[C@H](O)[C@H]3O)cc(O)c12 | 1.3 | 1.32
22 | COc1cc(-c2nc3ccccc3s2)ccc1O | 1.37 | 1.5
23 | CO[C@@H]1[C@@H](O[C@@H]2O[C@H](C)[C@@H](O[C@H]3C[C@@](C)(O)[C@@H](OC(=O)CC(C)C)[C@H](C)O3)[C@H](N(C)C)[C@H]2O)[C@@H](CC=O)C[C@@H](C)[C@@H](O)/C=C/C=C/C[C@@H](C)OC(=O)C[C@H]1O | 0.929 | 1.07
24 | CCN(CC)CCOc1ccc(C(=C(Cl)c2ccccc2)c2ccccc2)cc1 | 0.934 and 0.704 | 1.73 and 0.773
25 | NS(=O)(=O)C#Cc1ccccc1 | 1.18 | 0.903
26 | O=C(Nc1ccccc1)Nc1ccccc1 | 1.57 | 1.44
27 | O=[N+]([O-])c1cc(C(F)(F)F)cc([N+](=O)[O-])c1NNC(=S)Nc1ccc(F)cc1 | 0.67 | 0.671
28 | O=C(O)/C=C/C=C/c1ccc2c(c1)OCO2 | 1.07 | 1.03

Row | SMILES | PER2::LUC luminescence (time after treatment 24 h) | PER2::LUC luminescence (time after treatment 30 h)
29 | O=C(O)c1cc(N(Cc2ccccc2O)Cc2cc(O)ccc2O)ccc1O | 1.05 | 1.03
30 | O=C(O)c1cc(-c2ccccc2)nc2ccccc12 | 0.91 | 1.12
31 | CCOC(=O)c1cn(-c2c(F)c(F)c(C#N)c(F)c2F)c2c(F)c(F)c(F)cc2c1=O | 1.08 | 1.19
32 | Cc1c2c(c(O)c3c(O)cccc13)C(=O)O[C@@H]2[C@@H]1[C@H](O)C(=O)C(C(N)=O)=C(O)[C@H]1N(C)C [Alpha-APO-OXYTETRACYCLINE] | 0.979 | 0.958
33 | O=C(O)/C(=C\c1c(C(=O)O)[nH]c2cc(Cl)cc(Cl)c12)c1ccccc1 | 1.4 | 1.34
34 | CCO/N=C1\c2ccccc2-c2nc(C#N)c(C#N)nc21 | 0.664 | 0.619
35 | O=c1c(O)c(-c2ccccc2)oc2cc(O)cc(O)c12 | 1.24 | 1.34
36 | S=C(Nc1ccccc1)Nc1nccs1 | 1.46 | 1.58
37 | C=CCO/N=C1\c2ccccc2-c2nc(C#N)c(C#N)nc21 | 0.778 | 0.699
38 | CC[C@H](C)[C@H]1O[C@]2(C=C[C@@H]1C)C[C@@H]1C[C@@H](C/C=C(\C)[C@@H](O[C@H]3C[C@H](OC)[C@@H](O[C@H]4C[C@H](OC)[C@@H](O)[C@H](C)O4)[C@H](C)O3)[C@@H](C)/C=C/C=C3\CO[C@@H]4[C@H](OC)C(C)=C[C@@H](C(=O)O1)[C@]34O)O2 | 0.767 | 0.843
39 | COC(=O)CC1CC(c2ccc(O)cc2)=NO1 (stereo not given) | 1.51 | 1.75
40 | CCOc1cccc(C(=O)c2ccc(O)c(O)c2O)c1 | 1.23 | 1.37
41 | Nc1ccc(-c2ccc3ccccc3n2)cc1 | 1.74 | 1.29
42 | O=C(OCc1ccccc1)c1ccccc1 | 1.05 | 1.03
43 | OCC1OC(n2cnc3c(NC4CCCCC4)ncnc32)C(O)C1O (stereo not given) | 0.986 | 1.02
44 | O=C(Nc1nc2ccccc2n1CCN1CCOCC1)c1cccc([N+](=O)[O-])c1 | 1.36 | 1.18
45 | CC(Nc1ccc(-c2nn[nH]n2)cc1)C(=O)O (racemic) | 0.971 | 0.96
46 | COc1cc(/C=C/c2ccc(O)cc2)cc(OC)c1 | 1.03 | 0.93
47 | CNCc1ccc(C)c(NC(=O)c2ccc(Nc3nc(-c4ccccc4)c4ccccc4n3)cc2)c1 | 0.439 | 0.475
48 | OC[C@H]1O[C@@H](n2cnc3c(NC4CCCC4)ncnc32)[C@H](O)[C@@H]1O | 0.965 | 0.991
49 | CC(C)(C)[Si](C)(C)Oc1ccc2oc(=O)c3c(c2c1)CCCN3 | 1.14 | 1.15
50 | CNc1ccccc1C(=O)N1CCc2c([nH]c3ccccc23)C1=O | 1.56 | 1.79
51 | CCN1CCC[C@H]1CNC(=O)c1c(O)c(Cl)cc(Cl)c1OC | 1.14 and 1.02 | 0.977 and 0.877
52 | CCc1c(C(=O)NNC(=O)[C@H](O)c2cc(F)cc(F)c2)ccc(O)c1C | 1 | 0.957
53 | O=C1/C(=C/c2cccs2)CC/C1=C\c1cccs1 | 1.07 | 1.01
54 | C[C@@H]1O[C@@H](O[C@H]2[C@H](Oc3cc(O)c4c(=O)cc(-c5ccc(O)cc5)oc4c3)O[C@H](CO)[C@@H](O)[C@@H]2O)[C@H](O)[C@H](O)[C@H]1O | 0.841 | 0.85
55 | COCc1c(C(C)C)nc(C(C)C)c(/C=C/[C@@H](O)C[C@@H](O)CC(=O)O)c1-c1ccc(F)cc1 | 0.305 | 0.274
